# The full ranking holds about 25,000 sequences; the median of “ln(normalized median fluorescence intensity)” is about 9.7, and the highest 2% start at about 11. The full list was thinned out, with the highest values kept by preference.
# Tested on: PfAP2-HC AP2 domain (GST-tagged)
# Assay: gcPBM binding intensity (ln(normalized median fluorescence intensity)); higher = stronger DNA binding
# Outline: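 Binding intensity is defined as the maximum Masliner-normalised natural-log median intensity across replicate spots for either probe orientation. It was measured on an Agilent 4 × 180k array of primer-extended double-stranded 36-bp intergenic genomic probes and negative controls, to which GST-tagged P. falciparum DNA-binding domains made in E. coli were applied for 1 h in 1× PBS with 1% milk, 0.2 mg/ml BSA, 0.5% salmon testes DNA and 0.03% Triton X-100. Detection was by Alexa488 anti-GST antibody and scanning at 488 nm.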
row,Sequence,gcPBM binding intensity (ln)
1,GTAGACTGAAACCACACACACATATATAAATATATT [CACACA_site6433],10.4
2,TTATTTTATTTTAAAAAAAACAATATAAATTCAAAG [GTGCAC_negctrl_site57],9.09
3,ATATATATATATGTCTGTACATAAAAAATAATAAAT [XGTACX_site3122],9.68
4,ATAAAAAAAGGACACACACACATATATTTATTTATA [CACACA_site7438],10.5
5,TAATAATAAAAATAAACACACATATATCTGTATTTA [CACACA_site5572],9.74
6,TACATAAATTAAAACACACACACACTAATAAAAAAA [CACACA_site8712],11.3
7,TTACGAATAAAACAGTGTACATTGAATTTCTATGAG [XGTACX_site4771],9.51
8,TGGTATATACGACACACACACATATGTATAAATATA [CACACA_site6561],10.9
9,TAAAAGTTGAAGCACACACACAAAAGAAATACAATA [CACACA_site6649],11.3
10,CAAATACAGAAACACACACACATATACATATATATA [CACACA_site3498],10.4
11,TAACATATCTTTAATACACACTTAAAAAAGTACTTA [CACACA_site4532],9.41
12,TCTATTTTTTATATGGTGCATTGTTCTTATTAATAT [GTGCAC_site9392],9.77
13,ATTTTTTTTATTTTTTCAATATATATATATATATAT [CACACA_negctrl_site1444],9.74
14,TGTTTTTAAAAAAAAAAAAAATCACACCGGCAGGTA [CACACA_negctrl_site1437],9.49
15,CATAAATTAAAACACACACACACAAAAAAAAAAAAA [CACACA_site2262],11.6
16,TTTTACTAAATATATACACACATTATACAGATATAT [CACACA_site5765],9.86
17,TATTTATATAGACACACACACATATATTTATATTTT [CACACA_site7240],10.4
18,TTTGTGTGTGCGTGTGCATGTTGTTTTTTTCTATAA [TGCATGCA_site17],11.7
19,AAACTTGTAAGAAACACACACACACGCATATAAATA [CACACA_site6518],10.7
20,CATTTAACATAAATTAAACACACAATATAATACATT [CACACA_site8333],9.73
21,GTACCTATTTCATACACACACACACGCAAACAAACA [CACACA_site6590],11.1
22,TAAATAAATATATATTCACACACAAACATATATATA [CACACA_site9332],10.5
23,ATATGTTTTGTTTACGTGCACTGCTTTGTTTATATA [GTGCAC_site9622],10.5

row,Sequence,gcPBM binding intensity (ln)
1,TTACTCAAACAAACAAAAAAAAAAAAAAAAAAAAAA [TGCATGCA_negctrl_site457],8.89
2,TATTTATATTTATATACACACATACATATTTATATT [CACACA_site6535],9.93
3,TTGTTTCTTTTTTTTTGTACATATATATTGTATATT [XGTACX_site7602],9.89
4,ATATATATGAATACATGTACGTATTTGTCTATGTAT [XGTACX_site8306],9.81
5,TATAATTTAACGACATGTACATATAAAAAAATATTT [XGTACX_site2395],9.75
6,AATAAAATAATAAAAGCACACAAGAATACACCCAAA [CACACA_site7919],10.6
7,AAAATTTAAAGCATGACACACAATTATATTATGTGC [CACACA_site3435],9.76
8,CATATACACGAACACACACACATATAAATAAATATA [CACACA_site6379],10.6
9,TATATACACGCACATACACACAAATAAAAAAACACC [CACACA_site7578],10.2
10,AAAATACAGAAACACACACACACACCCATATATATA [CACACA_site3559],10.7
11,GGTGATAATAAGCATACACACACACCCAAAAAAAAA [CACACA_site8137],10.2
12,TACATACAGATATATACACACATATATAATATATAT [CACACA_site4376],10
13,AAAACAAATAGACACGCACACAAAAAAAAAAAAAAA [CACACA_site801],10.3
14,TAAACATACATATACACACACACACCCACACCCACA [CACACA_site492],11.6
15,AGTAAAAGAAAGCACACACACATGTATATATGTATG [CACACA_site3858],11
16,TCATTTTATTTTTTCACACACACATCTATATTTATA [CACACA_site7547],10.2
17,AATATATATTAAATATGTACTTATTTTTTGGTTGCT [XGTACX_site3613],9.63
18,AAAAAATATGCATATACACACATATGTATAAATAAC [CACACA_site7090],10.1
19,AATATAAATAAACACACACACATATATATATATATT [CACACA_site2906],11
20,AAATTCCACCAACACACACACATATAAATAAATAAA [CACACA_site1233],11
21,CTGCGTTTAATATGCGTGCACCTTGGTTTTATATCT [GTGCAC_site9525],9.83
22,ACAAAAAAAAAAAAAAAAAAAAAAAAAAAATAATAA [CACACA_negctrl_site1640],9.18
23,AAGAATTATAGAAACACACATACATACAGACATACA [CACACA_site1943],10.1

row,Sequence,gcPBM binding intensity (ln)
1,AATGGCAAAATAGGCACACACACATATACATATATA [CACACA_site1058],10.9
2,AAAAAAATTAGACACACACACACATATAAATATGTA [CACACA_site6618],10.8
3,CATACACCCAGACACACACACATATATATATATATA [CACACA_site634],10.4
4,TACAGATACGGACACACACACACACCCAGACAAAAA [CACACA_site4432],11
5,CACATACACATACACATACACACGCATAGAAACATA [CACACA_site2136],10.5
6,TATATATATGGACACACACACACATATATATATATA [CACACA_site6121],11.3
7,GTACCTATTTCATACACACACACACCCAAACAAACA [CACACA_site976],10.5
8,TACAAATATGGACACACACACATATATATATATATA [CACACA_site4488],11.3
9,TGATAATAAGCATACACACACACACTAAAAAAAAAA [CACACA_site6478],10.9
10,CACGCGCACGAACACACACACACACGCATATAAATA [CACACA_site7103],11
11,AAAAAACACAGACACACACACATATACATACATACA [CACACA_site2666],10.7
12,AAAAAACAAAAACACACACACACATATATATATATA [CACACA_site3654],10.9
13,TATATACACAGACACACACACACATACACGCACATA [CACACA_site6909],10.5
14,ATTTGGCAGAAACACACACACACACCCACCCACATA [CACACA_site589],10.5
15,AAACTTGTAAGAAACACACACACACCCATATATATA [CACACA_site797],10.5
16,CACAGACACGGACACACACACACACCCACATATATA [CACACA_site4355],11.5
17,TATAAAAATAGGATTTGTACATATAAAAAAGGAAAA [XGTACX_site8678],9.73
18,TATACAGACAGACACACACACATATATAAATATGTA [CACACA_site6912],10.6
19,AAAACAAACAGACACACACACATATTTATATTTATA [CACACA_site7681],11
20,AATTAACAAAAACACACACACACACCCACAAAAAAA [CACACA_site517],11.4
21,AAAAAAAATATCTATGCATGTAATATTATGATATTG [TGCATGCA_site546],9.58
22,ATAGTATACAGACACACACACACACGGATATAAATA [CACACA_site6914],10.6
23,ATATATATATATATTTATTCATATATTTTTTGTCTT [TGCATGCA_negctrl_site58],9.52

row,Sequence,gcPBM binding intensity (ln)
1,AATATTTTGAACAACAGTACTCTTTCTTTCTTTCTT [XGTACX_site7212],9.51
2,AAAAAACACGCACATACACACAAAAATGTTATAAAT [CACACA_site6188],10.2
3,GTATTCAAAAGTGAAACATGCAATAATATATATATA [TGCATGCA_site617],9.63
4,AAAAAAATAAATAAGACACACACAAAAAAAAAAAAA [CACACA_site8404],11
5,AAAAAATTAATAAAAACACACAAAAAAAATAAACAA [CACACA_site1907],9.95
6,AATATAATATAATGCACACATAAAAAAAAAATCAAA [CACACA_site122],9.89
7,TACATATAAAAGTACACACACACACCCATATATATA [CACACA_site941],11
8,TGAAAATGGGAACCGTGTACAGGGCAGTTATAGGGG [XGTACX_site2950],9.87
9,CACCCACCCACATACACACACATACACATATATATA [CACACA_site1722],10.3
10,AGCTGAAAAAAAAGCTTGCACACGTATTTGCTTTAT [CACACA_site1512],9.81
11,AATTAAACTCACACCACACACAAAAAAAAAAAAAAA [CACACA_site693],10.3
12,AAAAGAGAAATGGGCACACACACACCCATTATATAT [CACACA_site1530],10.2
13,TACATGAATAAACTTACACACACCCATGCATACATA [CACACA_site97],10.4
14,TATGTGAATATAATCACACACAATACGGAAAGAGAC [CACACA_site7311],11.2
15,CACCCATACAGACATACACACACATATATATTAATA [CACACA_site8077],10.2
16,AATGTACACCCACCCACACACAAACAAATATATATA [CACACA_site5521],10.3
17,AACAAATACAGACACACACACACACCCAAAAAAAAA [CACACA_site515],10.9
18,ATGCTTTTGTCATGTGCACACACGTATATATTATAT [CACACA_site4163],10.3
19,TATATATATATATATACACACACACTAATAAAAAAA [CACACA_site8426],11
20,AAAAAAAATATAAGTGGTACTCACATAAAGACATAT [XGTACX_site3709],9.93
21,AACTTTATTCCTAATTGTACACATATATATATATAT [XGTACX_site6823],10

# — the supplement of paper PMC11417369
